An excerpt weighted towards active compounds, which were near 9.4% of everything screened.
ELG1 DNA repair: inhibitors of ELG1-dependent DNA repair in HEK293T cells; HEK293T ELG1-luciferase reporter, luminescence, 16 h; DNA damage induced by 5-fluorouridine; Potency, µM (doses to about 46.1 µM), without a hit: at the highest dose activity change, negative = inhibition, hits mostly inhibitors; 330,000 compounds, 2.3% hits; AID 504467; also: % is scaled to controls: 0 for no effect and ±100 for the full control effect; nearly all actives have a fitted effect of over 55% in size
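Step one: seed 2,000 cells per well. Step two: pin-transfer compound or DMSO alongside 5-fluorouridine. Step three: incubate 16 hr, 37 °C, 5% CO2. Step four: add ONE-Glo, wait 30 min, read luminescence.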
FLuc modulator: firefly luciferase modulation, counter-screen for miR-21 project. P08659. purified FLuc, Km substrates, luminescence inhibition. Potency, µM (doses to about 57.5 µM), for the others: at the top dose activity change, negative = inhibition, actives largely listed as inhibitors. 360,000 compounds, 6.9% hits. AID 588342;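 also: plate controls were vehicle for no effect and reference inhibitor for full effect; nearly all actives have a fitted effect of over 55% in size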
Target sequence (P08659 whole entry, looked up): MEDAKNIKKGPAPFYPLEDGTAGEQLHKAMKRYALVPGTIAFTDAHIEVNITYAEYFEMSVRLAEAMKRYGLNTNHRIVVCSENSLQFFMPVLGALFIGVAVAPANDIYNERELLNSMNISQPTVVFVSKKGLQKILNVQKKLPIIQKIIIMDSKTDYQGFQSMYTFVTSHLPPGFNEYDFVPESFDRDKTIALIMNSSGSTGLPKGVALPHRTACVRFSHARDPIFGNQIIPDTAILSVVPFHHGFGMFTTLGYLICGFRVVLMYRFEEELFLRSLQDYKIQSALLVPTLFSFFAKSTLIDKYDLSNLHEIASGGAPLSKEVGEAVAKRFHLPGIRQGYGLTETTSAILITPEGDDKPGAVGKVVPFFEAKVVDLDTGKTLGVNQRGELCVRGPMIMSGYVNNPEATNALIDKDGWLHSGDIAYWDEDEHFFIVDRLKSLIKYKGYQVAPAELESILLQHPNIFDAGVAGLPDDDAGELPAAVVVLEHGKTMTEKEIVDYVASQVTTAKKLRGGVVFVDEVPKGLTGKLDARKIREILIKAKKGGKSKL
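Purified P. pyralis luciferase, 10 nM final, with Km-level 10 uM D-luciferin and 10 uM ATP in 50 mM Tris acetate pH 7.5, 10 mM Mg acetate, 0.01% Tween-20, 0.05% BSA; 6-point qHTS titration about 60 µM downward; luminescence read.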
SMN2 splice up: enhancers of SMN2 splice variant expression | HEK293 SMN2-luciferase splicing reporter, luminescence, 30-36 h | Potency, µM (top dose mostly 46.1 µM), without a hit: at the highest dose activity change, positive = activation, hits mostly activators | 210,000 compounds, 2.8% hits | AID 1458; also: % of control where 0% means no effect; nearly all actives have a fitted effect of over 55% in size
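HEK293 cells carry an SMN2 minigene-luciferase reporter in which exon 7 inclusion puts luciferase in frame. Cells were seeded at 2000 cells/well, attached for 10-12 hours, then exposed to compounds for 30-36 hours at 37C before ONE-Glo luminescence.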
NPC1 prom act: activators of NPC1 promoter | Huh7 NPC1 promoter luciferase reporter, 24 h | 320,000 compounds, 2.4% hits | Potency, µM (titrated, usually from 9.22 µM), inactives show at the highest dose activation, hits mostly activators; also: % of control where 0% means no effect; nearly all actives have a fitted effect of over 60% in size
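Stable NPC1-promoter luciferase Huh7 line; cpd (DMSO) 24 h, 37 °C, 5% CO2; Amplite luciferase reagent 10 min RT; luminescence readout. qHTS format.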
Rab9 prom act: Rab9 promoter activation | 320,000 compounds, 2.8% hits | Huh7 Rab9 promoter-luciferase reporter, luminescence, 24 h | Potency, µM (doses to about 9.22 µM), for the others: at the top dose activation, negative = inhibition, hits mostly activators | AID 485297; also: % of control where 0% means no effect; nearly all actives have a fitted effect of over 60% in size
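Measured in stably transfected Huh7 cells bearing a Rab9 promoter–luciferase construct: 24 h compound treatment at 37 °C, followed by luminescence detection.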
ELG1 genotox: inducers of genotoxicity in HEK293T ELG1-luciferase cells | HEK293T ELG1-luciferase reporter, luminescence, 16 h | AID 504466 | 330,000 compounds, 1.3% hits | Potency, µM (titrated, usually from 46 µM), inactives show at the top dose activity change, positive = activation, usual class: activators; also: % of control where 0% means no effect; nearly all actives have a fitted effect of over 60% in size
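HEK293T cells expressing luciferase-tagged ELG1 were exposed to compound or DMSO vehicle for 16 hr at 37 °C and 5% CO2. Luciferase activity was then measured with ONE-Glo after 30 min at room temperature.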
* marks the source's active call; other numbers are inactive results; u = inconclusive; x = not tested or not shown; [ ] = dose if it differs, or a comment. Calls follow the shape of the dose curve; as a rule, active = well fitted curve in the direction sought with a large enough effect; inconclusive = small, poorly fitted or top-dose-only effect, or another doubt; inactive = no such curve, though single readings can be large; an effect the other way counts as inactive or inconclusive. Potency is read from the fitted curve at half-maximal effect.

SMILES | ELG1 DNA repair | FLuc modulator | SMN2 splice up | NPC1 prom act | Rab9 prom act | ELG1 genotox
N[C@@H](CSCc1ccc(I)cc1)C(=O)O | x | x | -4.2%[9.22 µM] | x | x | x
Cc1ccc(C(=O)NC2(O)C(=O)c3ccccc3C2=O)cc1C | -18.6% | 2.39µM* | x | -2.7% | -2.3% | -1.7%
COc1cccc2[nH]c3c(N4CCC(C)CC4)ncnc3c12 | u | u | -24.5% | 4.6% | 6.2% | -19.4%
C/C(=N/NC(=O)c1ccc2c(c1)OCO2)c1cccc(NC(=O)C(C)(C)C)c1 | 19.8% | 16.9µM* | 19.3% | -6.7% | 2.8% | 5.3%
O=S(=O)(N/N=C/c1ccccc1F)c1ccccc1 | 8.5% | -14.2% | 12.0% | 0.5% | 2.8% | 0.0%
COc1ccc(N2CCN(C(=O)CN3C(=O)COc4ccc(S(=O)(=O)N5CCC(C)CC5)cc43)CC2)cc1 | x | -2.4% | 7.1% | x | x | x
O=C1OCC(CO)(CO)N=C1NNc1cc(Cl)ccc1Cl | 28.7% | 0.2% | -9.0% | 14.2% | 2.6% | -3.6%
COc1ccc(CNC(=O)C(c2ccco2)N(C(=O)c2ccccn2)c2ccccc2)cc1 (centres undefined) | u | 6.75µM* | x | 0.891µM* | 0.891µM* | u
CCn1cc(C(=O)Nc2cccc(NC(C)=O)c2)c2cc(OC)c(OC)cc2c1=O | u | -0.3% | 15.2% | -2.7% | -4.2% | -1.9%
CCSc1nnc(-c2cccc(S(=O)(=O)N(CC)CC)c2)n1Cc1ccccc1 | 23.1µM* | 1.1% | -31.8% | -2.1% | -2.8% | -8.3%
CC(C)(C)n1ncc2c(=O)n(CC(=O)OCc3ccccc3)cnc21 | u | 0.0849µM* | 3.7% | u | 1.41µM* | u
COc1cccc2c1cc1c(=O)n(CC(=O)N3CCN(c4cccc(C(F)(F)F)c4)CC3)nc(C)n12 | x | -4.6% | -0.1% | x | x | x
COC(=O)CNC(=O)C1CCN(C(=O)OCc2ccccc2)CC1 | 7.7% | 0.8% | 17.9% | -0.3% | -2.5% | -0.5%
CC(=O)N1N=C(c2ccc3ccccc3c2)OC1(C)C | 1.8% | u | -15.7% | -3.8% | -2.0% | -0.3%
CCOC(=O)C1CCCN(C(=O)c2ccc(NC(=O)c3nsc4ccccc34)cc2)C1 (centres undefined) | x | 12µM* | x | x | x | x
COc1cc(/C=N/Nc2ccc(Cl)c(C(=O)O)c2)ccc1OC(=O)c1cccs1 | u | 23.9µM* | 17.0% | 21.6% | u | 10.8%
O=C(Nc1ccc(S(=O)(=O)N2CCCCC2c2cccnc2)cc1)c1ccccc1F (centres undefined) | u | 3.0% | -45.3% | 0.9% | -4.2% | -17.2%
CC(C)c1ccc(C2=CC(c3ccc(C(C)C)cc3)n3nnnc3N2)cc1 (centres undefined) | x | 2.69µM* | x | x | x | x
Cc1cc(NC(=O)c2cc3cccc([N+](=O)[O-])c3[nH]2)ccc1F | u | 5.36µM* | x | 2.51µM* | 2.24µM* | u
CC(C)c1cc(C(=O)N/N=C/c2ccoc2)cs1 | u | 12µM* | x | u | u | u
Cc1cc(=O)oc2c(C)c(OC(C)C(=O)NCC3CCC(C(=O)O)CC3)ccc12 (centres undefined) | 13.4% | -0.5% | x | 6.3% | -1.3% | 1.1%
O=c1cc(-c2ccccc2)nc2nc(COc3ccccc3)[nH]n12 | 9.8% | u | 4.5% | -0.8% | -3.2% | -2.4%
O=C(Nc1cc2nn(-c3ccccc3)nc2cc1Cl)c1ccco1 | u | u | 11.2µM* | 3.98µM* | 3.55µM* | 9.2µM*
COC(=O)c1c(-c2ccc(Cl)cc2)noc1N1CCN(c2cccc(OC)c2)CC1 | x | -7.0% | x | x | x | x
COc1cccc(NC(=O)c2cccc(Cl)c2)c1 | u | 3.38µM* | x | 2.51µM* | 2µM* | 2.06µM*
CC(C)CCNC(=O)/C=C/c1ccc(Br)cc1 | u | 13.5µM* | -5.5% | 0.3% | 4.7% | 4.2%
COc1cccc(C2=NC(C)(C)NC(c3ccccc3O)C2)c1 (centres undefined) | u | 8.49µM* | -3.8% | -2.3% | 2.9% | 1.3%
CC(C)(C)c1cc(NCCCn2ccnc2)n2ncc(-c3ccccc3)c2n1 | u | 5.36µM* | x | 2µM* | 2.24µM* | u
CCCN1CCC(=O)N([C@H](CSc2ccc(OC)cc2)CC(C)C)CC1 | u | 15.1µM* | x | u | u | u
